This excerpt belongs to a sample that is enriched for hits.
FECH inh – human FECH heme synthesis enzyme inhibition | purified FECH, Ni-mesoporphyrin absorbance 550 nm | calls only at 10 µM (by protocol) | P22830 | 3.3% of 20,000 active;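 active = enzyme reaction rate more than 3 SD below the solvent-only control wells on the same plate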;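 note: lower slope than DMSO wells means FECH inhibition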
Target sequence (P22830 whole entry, looked up): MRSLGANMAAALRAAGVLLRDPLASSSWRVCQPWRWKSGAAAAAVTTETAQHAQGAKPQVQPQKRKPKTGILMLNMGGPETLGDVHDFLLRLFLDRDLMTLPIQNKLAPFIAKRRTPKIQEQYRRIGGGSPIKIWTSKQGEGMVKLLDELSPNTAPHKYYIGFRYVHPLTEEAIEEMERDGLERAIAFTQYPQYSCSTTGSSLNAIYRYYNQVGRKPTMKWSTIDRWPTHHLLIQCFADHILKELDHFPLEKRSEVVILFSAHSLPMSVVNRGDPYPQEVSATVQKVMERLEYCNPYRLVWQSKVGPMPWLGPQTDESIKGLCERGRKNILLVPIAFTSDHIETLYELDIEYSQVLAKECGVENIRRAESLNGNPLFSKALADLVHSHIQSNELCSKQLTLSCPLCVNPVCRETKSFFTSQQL
Numbers without * were called inactive.

What do the screens show for `COc1ccc(-c2cc(N3CCN(C(=O)NC(C)C)CC3)ncn2)cc1`?
FECH inh: inactive

How did CC(C)(C)c1ccc(-c2nc3nc(CN4CCCCC4)cc(=O)n3[nH]2)cc1 do in these assays?
FECH inh: inactive

How did Cc1ccc(-n2c(CN3CCN(S(=O)(=O)c4c(C)cc(C)cc4C)CC3)nc3cccnc32)cc1 do in these assays?
FECH inh: inactive

How did O=S(=O)(Nc1nc2n(n1)C(c1ccc(F)cc1)C=C(c1ccccc1)N2)c1ccccc1 (centres undefined) do in these assays?
FECH inh: inactive

What do the screens show for `Cc1ccc(NCc2cc(=O)n3[nH]c(NCc4ccccc4)nc3n2)cc1C`?
FECH inh: inactive

What do the screens show for `CNC(=O)c1ccc(Cn2c(=O)c3cc(OC)c(OC)cc3n(CC(=O)NC3CCCC3)c2=O)cc1`?
FECH inh: active

Results for O=C1OCCCN1CCn1cnc(-c2ccccc2)c1-c1cccnc1 ?
FECH inh: inactive

Results for Cc1oc(-c2cc(F)cc(F)c2)nc1COc1ccc(CC(N)=O)cc1 ?
FECH inh: inactive

Results for CCCN(CCC)c1ncc(NS(=O)(=O)c2cc(C)cc(C)c2)cc1C(=O)O ?
FECH inh: active

Results for Cc1ccc(C(C)NC(=O)CN2CCC(O)(Cn3ccnc3)CC2)cc1 (centres undefined) ?
FECH inh: inactive

Results for CCc1ncc2c(n1)CN(C(=O)c1cccc(OC)c1C)C2 ?
FECH inh: inactive

Results for Cc1cccc(-c2nc3nc(CN4CCN(c5ccccc5)CC4)cc(=O)n3[nH]2)c1 ?
FECH inh: inactive

How did COc1ccccc1CNC(=O)CN(C)Cc1c(C)nn(C)c1C do in these assays?
FECH inh: inactive

How did Cc1cccc(C)c1NCc1cc(=O)n2[nH]c(-c3ccc(C(C)(C)C)cc3)nc2n1 do in these assays?
FECH inh: active

Results for Cc1nc(SCC(=O)NCC(O)c2ccccc2Cl)n[nH]1 (centres undefined) ?
FECH inh: inactive

How did Cc1cccc(C)c1C(=O)N1CC[C@@](C)(O)[C@@H](Cc2ccccc2)C1 do in these assays?
FECH inh: active

How did CCCNCc1cc(=O)n2[nH]c(-c3ccc(C(C)(C)C)cc3)nc2n1 do in these assays?
FECH inh: inactive

Results for CCC(CC)C(=O)Nc1cc(C)nn1-c1ncnc2c1cnn2-c1cccc(Cl)c1 ?
FECH inh: active

How did O=C(Nc1nc2n(n1)C(c1ccc(Cl)cc1)C=C(c1ccccc1)N2)c1ccc(Cl)cc1 (centres undefined) do in these assays?
FECH inh: inactive

Results for CC(C)NC(=O)c1nc[nH]c1C(=O)NC1CCCc2ccccc21 (centres undefined) ?
FECH inh: inactive

How did COc1cccc(CC2(C(=O)O)CCN(c3nccc4occc34)CC2)c1 do in these assays?
FECH inh: inactive

Results for COC(=O)CC1=CC(=O)N(CC(=O)Nc2ccc(C)cc2Cl)c2ccccc2N1 ?
FECH inh: inactive

How did CN(Cc1ccc(C(=O)Nc2ccc3c(c2)ncn3C)cc1)Cc1cnccn1 do in these assays?
FECH inh: inactive

What do the screens show for `COc1ccc(NC(=O)CCc2c(C)nn(-c3cc(N4CCCC4)ncn3)c2C)cc1`?
FECH inh: inactive

How did Cc1ccc(NCc2cc(=O)n3[nH]c(-c4ccc(C(C)(C)C)cc4)nc3n2)cc1C do in these assays?
FECH inh: inactive

How did CCOc1ccc(CC(=O)Nc2cc(C)nn2-c2ncnc3c2cnn3-c2cccc(Cl)c2)cc1 do in these assays?
FECH inh: inactive

Results for O=C(NCCc1c[nH]c2ccccc12)c1nc[nH]c1C(=O)NCc1ccccc1 ?
FECH inh: active

What do the screens show for `CCOc1ccc(NCc2cc(=O)n3[nH]c(-c4ccc(C(C)(C)C)cc4)nc3n2)cc1`?
FECH inh: active

Results for CC(=O)Nc1nc2n(n1)C(c1c(F)cccc1Cl)C=C(c1ccccc1)N2 (centres undefined) ?
FECH inh: active

What do the screens show for `COc1ccc(CNc2nc3nc(CNc4cccc(C)c4)cc(=O)n3[nH]2)cc1`?
FECH inh: inactive

Results for Fc1cccc(Nc2nc(NCc3ccco3)nc3c2cnn3-c2ccccc2)c1 ?
FECH inh: inactive

What do the screens show for `Cc1ccc(NCc2cc(=O)n3[nH]c(-c4ccccc4C)nc3n2)cc1`?
FECH inh: active

Results for Cc1ccc(S(=O)(=O)NCCn2c(C(F)(F)F)nc3cccnc32)cc1 ?
FECH inh: inactive

How did COc1cccc(-c2cc(N3CCN(S(=O)(=O)c4cc(Cl)ccc4OC)CC3)ncn2)c1 do in these assays?
FECH inh: inactive

What do the screens show for `CCC1=C(c2ccc(OC)cc2)S(=O)(=O)N(CC(=O)NCc2cccc(Br)c2)C1=O`?
FECH inh: inactive

What do the screens show for `Cc1ccccc1Oc1ncccc1CNc1cnc2ccccc2n1`?
FECH inh: inactive

What do the screens show for `COc1ccc(Cn2c(CNC(=O)c3cc(OC)cc(OC)c3)nc3cccnc32)cc1`?
FECH inh: inactive

What do the screens show for `Cc1ccccc1-c1nc2nc(CNc3ccc(Cl)cc3)cc(=O)n2[nH]1`?
FECH inh: active

How did CCN1C(SCC(=O)Nc2cccc(C(F)(F)F)c2)=NS(=O)(=O)c2ccccc21 do in these assays?
FECH inh: active

What do the screens show for `CCOc1ccc(CNC(=O)COc2nc(CC)nc3onc(-c4ccc(F)cc4)c23)cc1`?
FECH inh: inactive

Results for CC(=O)c1cccc(NS(=O)(=O)c2ccc3c(c2)CCN3C(=O)CCC(=O)N2CCCCCC2)c1 ?
FECH inh: inactive

What do the screens show for `COc1cccc(Nc2nc(NC3CCCC3)nc3c2cnn3-c2ccccc2)c1`?
FECH inh: inactive

Results for CCOC(=O)c1c(NC(=O)c2ccc(N3C(=O)CCC3=O)cc2)sc2c1CCN(C(C)C)C2 ?
FECH inh: active

Results for CC(=O)c1ccc(N2C[C@@H]3C4CCC(CC4)[C@@H]3C2)nc1 ?
FECH inh: inactive

What do the screens show for `CCS(=O)(=O)N1CCN(c2nc(C)cc(Nc3ccc(C)cc3)n2)CC1`?
FECH inh: inactive

What do the screens show for `c1ccc(-c2ncn(CCc3cccs3)c2C2CCOC2)cc1` (centres undefined)?
FECH inh: inactive

What do the screens show for `COC(=O)CC1=CC(=O)N(CC(=O)Nc2cccc(C(F)(F)F)c2)c2ccccc2N1`?
FECH inh: inactive

What do the screens show for `CCCC(=O)Nc1nc2n(n1)C(c1c(F)cccc1Cl)C=C(c1ccc(C)cc1)N2` (centres undefined)?
FECH inh: inactive

Results for COc1cccc(C(=O)Nc2cccc(OCc3cc(=O)n4ccc(C)cc4n3)c2)c1 ?
FECH inh: inactive

How did Cc1nc(CN(C)Cc2cccc(C(=O)Nc3cccnc3)c2)cs1 do in these assays?
FECH inh: inactive

What do the screens show for `CN(C)c1nc2ncnc(SCC(=O)Nc3ccc(F)cc3F)c2s1`?
FECH inh: inactive

How did Cc1n[nH]c(C)c1CCc1nncn1-c1cccc2ccccc12 do in these assays?
FECH inh: inactive

Results for CCCOc1ccc(-c2c(NCc3ccccc3)oc3c2c(=O)n(C)c(=O)n3C)cc1 ?
FECH inh: inactive

Results for CCn1c(C2CCNCC2)nn(Cc2ccccc2-n2cccn2)c1=O ?
FECH inh: inactive

Results for CCn1c(-c2cc(C3CC3)[nH]n2)n[nH]c1=O ?
FECH inh: active

What do the screens show for `COc1cc(NC(=O)CN2CCCC2Cn2cccn2)cc(OC)c1` (centres undefined)?
FECH inh: inactive

What do the screens show for `CCCc1cc(Sc2ccc(NC(=O)Nc3ccc(F)c(Cl)c3)cc2)n2ncnc2n1`?
FECH inh: inactive
